Measured values as given in the supplement of paper PMC10338343.
± gives the standard deviation.

Tested on: EfPiwi piRISC loaded with L1MC piRNA (26 nt)
Assay: pre-steady-state target cleavage rate (min^-1); auxiliary factor: 500 nM Ephydatia muelleri Gtsf1; guide: L1MC piRNA 5'p-UAACUAAAUACUAUGCAAGCUGUAGG; MIWI and MILI are mouse PIWI proteins and EfPiwi is from a freshwater sponge; tags in brackets are library labels; higher = faster piRNA-guided slicing of the target
Method in brief: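 Cleave-'n-Seq measured uncleaved targets by sequencing after a transcribed, DNA-blocked target RNA library […] was mixed with 1 nM active affinity-purified piRISC holding one synthetic guide, with or without 500 nM GTSF1 partner protein, at 33 °C in HEPES–potassium acetate buffer for 0–8 or 0–960 min. Counts were normalised to depth and to weakly complementary targets, three trials were pooled, and k3 was capped at 0.0001 min^-1. A burst-and-steady-state fit gave the pre-steady-state cleavage rate.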

Row | Sequence | pre-steady-state target cleavage rate
1 | UCCUGGAUGUGCUUGCAUAGUAUUUUGUUA | 0.00341 ± 0.0026
2 | UCCUCCUACAGCUUCGAUAGUAUUUAGUUA | 0.0137 ± 0.0042
3 | UCCUGGUACAGCUUGCUUAGUAUUUAGUUA | 0.0165 ± 0.0049
4 | UCCUGCUACAGCUUGGUUAGUAUUUAGUAA | 0.00273 ± 0.0024
5 | UCCUGCUACAGCUUGCAUAGUAUUUAGUCA | 0.00386 ± 0.0017
6 | UCCUCCUACAGCAUGCAUAGUAAUUAGUUA | 0.0115 ± 0.0038
7 | UCCUGCUACAGGUUGCAUACUAUUUAGUUA | 0.00621 ± 0.0019
8 | UCCUGGUAGAGCUUGCAUAGUAUUUAGUAA | 0.00742 ± 0.0038
9 | UCCUGGUACAGCUUGCAUAGUAUAAUGUUA | 0.00312 ± 0.0026
10 | UCCUGGUACAGCUUGCAUAGUAUUCUAGUUA | 0.0044 ± 0.003
11 | UCCUGGUACAGCUUGCAUAGUAUUUAGUA | 0.00657 ± 0.0033
12 | UCCUGGUACAGCUUGCAUAGUAUCUUAGUUA | 0.00588 ± 0.0027
13 | UCCUGGUACAGCUUGCAUAGUGUUUAGUUA | 0.00794 ± 0.0028
14 | UCCUGGAACACUUGCAUAGUAUUUAGUUA | 0.0107 ± 0.0034
15 | UCCUGGAACAAGCUUGCAUAGUAUUUAGUUA | 0.0156 ± 0.0043
16 | UCCUGGAUGACGCUUGCAUAGUAUUUAGUUA | 0.0537 ± 0.014
17 | UCCUGGAACAGCAUGCAUUGUAUUUAGUUA | 0.00504 ± 0.002
18 | UCCUGCUCACAGCUUGCAUAGUAUUUAGUUA | 0.072 ± 0.016
19 | UCCUGGAUGAUCUUGCAUAGUAUUUAGUUA | 0.0779 ± 0.023
20 | UCCUGCUUCAGCUUGCAUAGUAUUUAGUUA | 0.103 ± 0.025

Row | Sequence | pre-steady-state target cleavage rate
21 | UCCUCCUACACCUUGCAAAGUAUUUAGUUA | 0.0172 ± 0.007
22 | UCCUGGAACAGGUUGCAUUGUAUUUAGUUA | 0.00526 ± 0.0019
23 | UCCUCCUACAGCUUGCAUUGUAUUUAGUUA | 0.0211 ± 0.0059
24 | UCCUGGAUGUGCUUGCAUAGUAUUUAGGUUA | 0.00262 ± 0.0021
25 | UCCUCCUAUAGCUUGCAUAGUAUUUAGUUA | 0.0108 ± 0.0034
26 | UCCUGGAUCAGCUUACAUAGUAUUUAGUUA | 0.175 ± 0.039
27 | UCCUCCAACUGCUUGCAUAGUAUUUAGUUA | 0.0183 ± 0.0064
28 | UCCUGGAUGUGAUUGCAUAGUAUUUAGUUA | 0.00623 ± 0.0031
29 | UCCUGGUACAGGUUGCAUAGUAUUAAGUUA | 0.00485 ± 0.0027
30 | UCCUGGAUGUGCUUGCAUAGUAUUUAGUAA | 0.00442 ± 0.002
31 | UCCUGGAACAGCUUAGCAUAGUAUUUAGUUA | 0.0218 ± 0.0061
32 | UCCUGGAUCAGCCUUGCAUAGUAUUUAGUUA | 0.0303 ± 0.0094
33 | UCCUGGAUAAGCUUGCAUAGUAUUUAGUUA | 0.0102 ± 0.004
34 | UCCUGGUAGAGCUAGCAUAGUAUUUAGUUA | 0.00968 ± 0.0033
35 | UCCUGGAACAGCUUCCAAAGUAUUUAGUUA | 0.00262 ± 0.0019
36 | UCCUGGUACAGCUUGCAUAGUAUUAUAGUUA | 0.00555 ± 0.0023
37 | UCCUGGUUACAGCUUGCAUAGUAUUUAGUUA | 0.0881 ± 0.021
38 | UCCUCCUUCAGCUUGGAUAGUAUUUAGUUA | 0.0562 ± 0.013
39 | UCCUGGAACAGCUUGCAUAGUAUUUAGUUG [g2:g23:cont:t1G] | 0.0115 ± 0.0034
40 | UCCUCGAUCAGCUUGCAUAGUAUUUAGUUA | 0.121 ± 0.023
